Measured values: the supplement of paper PMC10646978
± gives the standard deviation.

Assays:
Conditions in all cases: modulator concentration 10 µM
[1] = test system: RAW-Dual (murine macrophage reporter line); assay: NF-kB reporter (SEAP) activity fold change vs agonist alone; higher = enhanced NF-kB activity
In short: (§1)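 Compound reached 10 μM final in each well by pin transfer, onto RAW-Dual murine macrophage reporter cells seeded at 50 000 per well in 384-well plates. After 1 hour at 37 °C, the cells were stimulated overnight with a PRR agonist. SEAP in the supernatant was read with QUANTI-Blue at 620 nm absorbance for NF-κB, and Lucia luciferase was read with QUANTI-Luc luminescence for IRF. Each signal was turned into fold change against the mean agonist-only control on the same plate, and two replicate plates were averaged with propagated errors.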

[2] = test system: RAW-Dual (murine macrophage reporter line); assay: IRF reporter (Lucia luciferase) activity fold change vs agonist alone; higher = enhanced IRF activity
In short: as §1

[3] = test system: RAW-Dual (murine macrophage reporter line); assay: viability score (confluency relative to resting cells, overnight) (fraction); higher = more viable, active = viable (0.7 or more)
In short: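 A compound met the cutoff when both of two confluency masks exceeded 70% of resting cells. Those masks were made with IncuCyte software from IncuCyte images of RAW-Dual macrophages treated overnight at 10 μM final. This is the basis of the viability score, which is confluency relative to resting cells.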

[4] = agonist: CpG ODN 1826 0.5 ug/mL

| SMILES | NF-kB reporter [1, 4] | NF-kB reporter ([1]; agonist: LPS 0.1 ug/mL) | NF-kB reporter ([1]; agonist: MPLA […]) | IRF reporter ([2]; agonist: 3'3'-cGAMP 10 ug/mL) | IRF reporter ([2]; agonist: LPS 0.1 ug/mL) | IRF reporter ([2]; agonist: MPLA […]) | viability score [3] |
| --- | --- | --- | --- | --- | --- | --- | --- |
| CC(=O)c1ccc(NC(=O)CSc2ccc(-c3ccc4c(c3)OCO4)nn2)cc1 | 0.846 ± 0.28 | 1.04 ± 0.096 | 0.981 ± 0.11 | 0.955 ± 0.034 | 1.02 ± 0.2 | 1.03 ± 0.11 | 0.99 (active) |
| CN(C)[C@@H](CCOc1cccc2ccccc12)c1ccccc1.Cl | 0.603 ± 0.11 | 1.01 ± 0.17 | 0.66 ± 0.044 | 0.47 ± 0.015 | 1.25 ± 0.11 | 0.854 ± 0.068 | 0.178 (inactive) |
| Cc1cc(C)c(NC(=O)COc2ccc(C)cc2C(C)(C)C)c(C)c1 | 0.975 ± 0.13 | 0.975 ± 0.06 | 0.962 ± 0.11 | 0.953 ± 0.029 | 1.14 ± 0.19 | 1.01 ± 0.23 | 1.01 (active) |
| COc1cc(C=C2NC(=O)NC2=O)cc(I)c1OCc1ccccc1 | 0.986 ± 0.082 | 1.09 ± 0.066 | 0.93 ± 0.098 | 1.05 ± 0.025 | 1.37 ± 0.15 | 1.12 ± 0.23 | 1.01 (active) |
| COc1ccc(Cl)cc1C(=O)Nc1ccc(NC(=O)c2ccccc2)cc1 | 0.907 ± 0.079 | 1.12 ± 0.11 | 0.949 ± 0.057 | 0.937 ± 0.023 | 1.34 ± 0.2 | 1.09 ± 0.25 | 1.02 (active) |
| O=C(O)CCCNCP(=O)(O)CCc1ccccc1 | 0.97 ± 0.099 | 0.91 ± 0.093 | 0.881 ± 0.083 | 0.964 ± 0.048 | 0.989 ± 0.14 | 0.963 ± 0.19 | 1.03 (active) |
| CCC(C(=O)N1CCN(CCn2ccnc2-c2ccccc2)CC1)c1ccccc1 (configuration not stated) | 0.982 ± 0.17 | 0.999 ± 0.14 | 1.24 ± 0.076 | 1 ± 0.13 | 1.04 ± 0.24 | 0.956 ± 0.4 | 0.984 (active) |
| CS(=O)(=O)N(CC(=O)N1CCCCCC1)c1ccc(Cl)c(C(F)(F)F)c1 | 0.958 ± 0.11 | 1.21 ± 0.081 | 0.958 ± 0.036 | 0.974 ± 0.12 | 1.13 ± 0.15 | 1.15 ± 0.24 | 1 (active) |
| Cc1ccc(Nc2nc(N3CCOCC3)nc(N3CCN(c4ccccc4)CC3)n2)cc1 | 0.454 ± 0.029 | 1.05 ± 0.084 | 1.98 ± 0.059 | 0.711 ± 0.027 | 1.4 ± 0.067 | 1.9 ± 0.18 | 0.996 (active) |
| C=CCNC(=O)COc1ccccc1C | 0.782 ± 0.073 | 0.887 ± 0.042 | 0.985 ± 0.086 | 1.05 ± 0.048 | 1.36 ± 0.082 | 1.48 ± 0.16 | 1 (active) |
| CCC(=O)Nc1ccc(N2CCCCC2)c(Cl)c1 | 1.1 ± 0.23 | 1.14 ± 0.091 | 1.04 ± 0.1 | 0.773 ± 0.026 | 1.41 ± 0.18 | 1.38 ± 0.28 | 0.992 (active) |
| c1ccc(-n2nnnc2SCc2ccc3c(c2)OCO3)cc1 | 1.1 ± 0.096 | 1.22 ± 0.14 | 1.46 ± 0.096 | 0.785 ± 0.029 | 0.988 ± 0.11 | 1.13 ± 0.25 | 0.998 (active) |
| CCS(=O)(=O)N1CCC(Oc2cc(C)nc(C)n2)CC1 | 1.23 ± 0.07 | 0.996 ± 0.086 | 0.963 ± 0.046 | 0.982 ± 0.05 | 1.05 ± 0.049 | 0.916 ± 0.093 | 0.997 (active) |
| COc1cc2ncnc(Nc3ccc(F)c(Cl)c3)c2cc1NC(=O)/C=C/CN1CCCCC1 | 0.666 ± 0.32 | 0.936 ± 0.083 | 0.989 ± 0.081 | 0.486 ± 0.026 | 0.958 ± 0.2 | 0.861 ± 0.22 | 0.988 (active) |
| O=[N+]([O-])c1cc(C(F)(F)F)ccc1N1CCN(CC=Cc2ccccc2)CC1 | 0.915 ± 0.078 | 1.07 ± 0.099 | 0.985 ± 0.071 | 0.976 ± 0.036 | 1.47 ± 0.24 | 1.14 ± 0.12 | 1.01 (active) |
| CC(O)Cn1cnc2c1c(=O)n(C)c(=O)n2C (configuration not stated) | 1.06 ± 0.082 | 1.06 ± 0.065 | 1.01 ± 0.036 | 0.99 ± 0.07 | 0.972 ± 0.11 | 0.957 ± 0.11 | 0.998 (active) |
| CN(C)CCOC(c1ccccc1)c1ccccc1.Cl | 1.12 ± 0.16 | 1.11 ± 0.089 | 0.985 ± 0.11 | 0.791 ± 0.029 | 1.17 ± 0.1 | 1.03 ± 0.12 | 0.999 (active) |
| COCCn1c(C)cc(C(=O)CSc2ncnc3sc4c(c23)CCC4)c1C | 0.991 ± 0.067 | 1.11 ± 0.12 | 1.02 ± 0.079 | 1.04 ± 0.036 | 1.43 ± 0.12 | 1.16 ± 0.12 | 0.994 (active) |
| Cc1ccc([N+](=O)[O-])cc1S(=O)(=O)N(C)C | 1.05 ± 0.17 | 0.949 ± 0.077 | 1 ± 0.1 | 1.06 ± 0.037 | 1.09 ± 0.26 | 1.2 ± 0.12 | 1 (active) |
| CC1(C)CC(=O)C2=C(C1)OC(N)=C(C#N)C2C1CCCCC1 (configuration not stated) | 0.983 ± 0.076 | 0.926 ± 0.12 | 0.929 ± 0.093 | 0.987 ± 0.089 | 1.33 ± 0.22 | 1.47 ± 0.19 | 1.01 (active) |
| CN(C)CCOC1=Cc2ccccc2Sc2ccc(Cl)cc21 [Prestw-1368] | 0.965 ± 0.077 | 0.97 ± 0.094 | 1.11 ± 0.039 | 0.772 ± 0.031 | 0.895 ± 0.061 | 0.761 ± 0.099 | 0.994 (active) |
| CC1C(C#N)=C(N)OC2=C1C(=O)CC(C)(C)C2 (configuration not stated) | 1.01 ± 0.083 | 0.965 ± 0.12 | 0.96 ± 0.09 | 0.917 ± 0.072 | 1.28 ± 0.23 | 1.47 ± 0.35 | 1.02 (active) |
| CC(=O)N1CCN(C(=O)Cn2cnc(-c3ccc(C)cc3)cc2=O)CC1 | 0.929 ± 0.095 | 1.01 ± 0.1 | 1.06 ± 0.14 | 1.02 ± 0.058 | 1.17 ± 0.24 | 1.18 ± 0.45 | 0.964 (active) |
| CCCC(=O)Nc1ccc(N2CCCCC2)cc1 | 0.833 ± 0.067 | 0.901 ± 0.046 | 0.979 ± 0.09 | 0.895 ± 0.043 | 1.48 ± 0.1 | 1.65 ± 0.17 | 0.985 (active) |
| COc1ccc(C(=O)Nc2ccc(Br)c(C)c2)cc1 | 1.03 ± 0.089 | 1.1 ± 0.088 | 1.1 ± 0.038 | 0.767 ± 0.029 | 1.01 ± 0.098 | 1.2 ± 0.14 | 1 (active) |
| O=C(NCCO)c1cc(C(=O)NCCO)cc(C(=O)NCCO)c1 | 0.964 ± 0.065 | 1.05 ± 0.064 | 0.923 ± 0.054 | 0.981 ± 0.043 | 1.36 ± 0.099 | 1.18 ± 0.29 | 1.01 (active) |
